# Data: the supplement of paper PMC11001985
# Unmarked numbers belong to inactive results.
# Target: ATP1B3 (UniProt P54709)
# Assay: lysine labeling ratio R10:1 (500 µM / 50 µM probe), SILAC-ABPP in living cells; higher = lower intrinsic lysine reactivity toward the probe, active = 2 or less
# Conditions: HeLa, probe concentrations 500 vs 50 µM
# Method: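 Living HeLa cells (SILAC light/heavy) in PBS at room temperature were labeled with 50 µM versus 500 µM of the lysine-reactive, reductant-cleavable probe OPA-S-S-alkyne (SILAC labeling time not stated). Probe-modified peptides were CuAAC-biotinylated, captured on neutravidin and eluted with DTT/IAA, then quantified by LC-MS/MS. R = median peptide ratio per lysine (500/50 µM), combined over 3 forward and 3 reverse SILAC replicates. Ratios are capped at 20; R < 2 = hyper-reactive.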
# Chain of ATP1B3 (P54709 whole entry): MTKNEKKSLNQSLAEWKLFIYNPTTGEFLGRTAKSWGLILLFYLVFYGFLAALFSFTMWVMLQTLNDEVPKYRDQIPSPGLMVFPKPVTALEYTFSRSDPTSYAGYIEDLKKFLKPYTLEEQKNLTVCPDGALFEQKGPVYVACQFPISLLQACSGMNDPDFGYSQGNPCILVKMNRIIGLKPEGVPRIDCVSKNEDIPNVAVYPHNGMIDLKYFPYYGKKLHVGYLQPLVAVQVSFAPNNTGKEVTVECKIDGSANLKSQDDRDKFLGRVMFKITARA
compound,measurement,setting,value
C#CCNC(=O)CCSSCCC(=O)NCCc1ccc(C=O)c(C=O)c1,lysine labeling ratio R10:1,lysine site: K182,5.21
same,lysine labeling ratio R10:1,lysine site: K220,0.695 (active)
same,lysine labeling ratio R10:1,lysine site: K259,3.28
same,lysine labeling ratio R10:1,lysine site: K266,2.22
same,lysine labeling ratio R10:1,lysine site: K274,9.2
